# Source: article PMC5540273 (PLoS ONE, 2017)
# Where “and” joins values, the source holds several entries; their conditions need not be identical. Equal values may be shown once. Read-outs that look alike come from different tables or passages of the source.
# Key:
# HPK1 = conditions: concentration: 1 μM, replicates: in singlicate, n = 1
# HUNK = conditions: concentration: 1 μM, replicates: in singlicate, n = 1
# ICK = conditions: concentration: 1 μM, replicates: in singlicate, n = 1
# IGF1R = conditions: concentration: 1 μM, replicates: in singlicate, n = 1
# IKK-alpha = tested on: T1, IKK-alpha; conditions: concentration: 1 μM, replicates: in singlicate, n = 1
# T1 construct: gene CHUK
# IKK-beta = tested on: T2, IKK-beta; conditions: concentration: 1 μM, replicates: in singlicate, n = 1
# T2 construct: gene IKBKB
# IKK-epsilon = tested on: T3, IKK-epsilon; conditions: concentration: 1 μM, replicates: in singlicate, n = 1
# T3 construct: gene IKBKE
# INSRR = conditions: concentration: 1 μM, replicates: in singlicate; n = 1
# INSR = conditions: concentration: 1 μM, replicates: in singlicate; n = 1
# IRAK1 = conditions: concentration: 1 μM, replicates: in singlicate, n = 1
# IRAK3 = conditions: concentration: 1 μM, replicates: in singlicate; n = 1
# IRAK4 = conditions: concentration: 1 μM, replicates: in singlicate; n = 1
# ITK = conditions: concentration: 1 μM, replicates: in singlicate, n = 1
# [1] = tested on: JAK1(JH1domain-catalytic); conditions: concentration: 1 μM, replicates: in singlicate, n = 1
# [2] = tested on: JAK1(JH2domain-pseudokinase); conditions: concentration: 1 μM, replicates: in singlicate, n = 1
# [3] = tested on: JAK2(JH1domain-catalytic); conditions: concentration: 1 μM, replicates: in singlicate, n = 1
# [4] = tested on: JAK3(JH1domain-catalytic); conditions: concentration: 1 μM, replicates: in singlicate; n = 1
# JNK1 = tested on: T4, JNK1; conditions: concentration: 1 μM, replicates: in singlicate, n = 1
# T4 construct: gene MAPK8
# JNK2 = tested on: T5, JNK2; conditions: concentration: 1 μM, replicates: in singlicate; n = 1
# T5 construct: gene MAPK9
# JNK3 = tested on: T6, JNK3; conditions: concentration: 1 μM, replicates: in singlicate; n = 1
# T6 construct: gene MAPK10
# 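Further: KINOMEscan kinase panel screen.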
compound,measurement,setting,value
N#Cc1ccc(-c2cc(-c3c[nH]nc3-c3ccccn3)ccn2)cc1 [GW693028],%Inh,HPK1,38%
same,%Inh,HUNK,0%
same,%Inh,ICK,11%
same,%Inh,IGF1R,22%
same,%Inh,IKK-alpha,25%
same,%Inh,IKK-beta,19%
same,%Inh,IKK-epsilon,0%
same,%Inh,INSRR,0%
same,%Inh,INSR,1%
same,%Inh,IRAK1,39%
same,%Inh,IRAK3,0%
same,%Inh,IRAK4,22%
same,%Inh,ITK,9%
same,%Inh,[1],22%
same,%Inh,[2],0%
same,%Inh,[3],9%
same,%Inh,[4],0%
same,%Inh,JNK1,34%
same,%Inh,JNK2,59%
same,%Inh,JNK3,69%
Cn1ccc2ncnc(Oc3ccc(NC(=O)Nc4ccncc4)c(Cl)c3)c21,%Inh,HPK1,0%
same,%Inh,HUNK,0%
same,%Inh,ICK,0%
same,%Inh,IGF1R,0%
same,%Inh,IKK-alpha,14%
same,%Inh,IKK-beta,16%
same,%Inh,IKK-epsilon,0%
same,%Inh,INSRR,0%
same,%Inh,INSR,11%
same,%Inh,IRAK1,8%
same,%Inh,IRAK3,0%
same,%Inh,IRAK4,7%
same,%Inh,ITK,0%
same,%Inh,[1],14%
same,%Inh,[2],0%
same,%Inh,[3],0%
same,%Inh,[4],0%
same,%Inh,JNK1,0%
same,%Inh,JNK2,0%
same,%Inh,JNK3,0%
O=c1cc(N2CCOCC2)nc2n(Cc3cccc(C(F)(F)F)c3)ccn12 [GSK2297543],%Inh,HPK1,20%
same,%Inh,HUNK,41%
same,%Inh,ICK,0%
same,%Inh,IGF1R,0%
same,%Inh,IKK-alpha,0%
same,%Inh,IKK-beta,0%
same,%Inh,IKK-epsilon,7%
same,%Inh,INSRR,0%
same,%Inh,INSR,14%
same,%Inh,IRAK1,0%
same,%Inh,IRAK3,0%
same,%Inh,IRAK4,0%
same,%Inh,ITK,9%
same,%Inh,[1],2%
same,%Inh,[2],0%
same,%Inh,[3],0%
same,%Inh,[4],0%
same,%Inh,JNK1,0%
same,%Inh,JNK2,10%
same,%Inh,JNK3,0%
Nc1nc(-c2ccc3c(N)n[nH]c3c2)cc(N2CCCC2)n1 [GSK2227430],%Inh,HPK1,39%
same,%Inh,HUNK,0%
same,%Inh,ICK,0%
same,%Inh,IGF1R,0%
same,%Inh,IKK-alpha,0%
same,%Inh,IKK-beta,0%
same,%Inh,IKK-epsilon,40%
same,%Inh,INSRR,0%
same,%Inh,INSR,0%
same,%Inh,IRAK1,0%
same,%Inh,IRAK3,0%
same,%Inh,IRAK4,2%
same,%Inh,ITK,0%
same,%Inh,[1],0%
same,%Inh,[2],11%
same,%Inh,[3],0%
same,%Inh,[4],0%
same,%Inh,JNK1,5%
same,%Inh,JNK2,12%
same,%Inh,JNK3,0%
Cc1cccc(-c2nc(Nc3ccc4ncsc4c3)c3ccccc3n2)n1 [GW867588],%Inh,HPK1,0%
same,%Inh,HUNK,45%
same,%Inh,ICK,17%
same,%Inh,IGF1R,0%
same,%Inh,IKK-alpha,15%
same,%Inh,IKK-beta,0%
same,%Inh,IKK-epsilon,4%
same,%Inh,INSRR,0%
same,%Inh,INSR,0%
same,%Inh,IRAK1,40%
same,%Inh,IRAK3,0%
same,%Inh,IRAK4,0%
same,%Inh,ITK,30%
same,%Inh,[1],0%
same,%Inh,[2],62%
same,%Inh,[3],0%
same,%Inh,[4],0%
same,%Inh,JNK1,2%
same,%Inh,JNK2,8%
same,%Inh,JNK3,0%
Cl.Cl.Cl.Fc1ccc(-c2ncn(C3CCNCC3)c2-c2ccnc(Nc3ccccc3)n2)cc1 [SB-238039],%Inh,HPK1; 1 µM,96.2% and 92.5%
same,%Inh,HUNK; 1 µM,61% and 0%
same,%Inh,ICK; 1 µM,0% and 34%
same,%Inh,IGF1R; 1 µM,37% and 0%
same,%Inh,IKK-alpha; 1 µM,34% and 0%
same,%Inh,IKK-beta; 1 µM,10% and 0%
same,%Inh,IKK-epsilon; 1 µM,0% and 3%
same,%Inh,INSRR,0%
same,%Inh,INSR,15%
same,%Inh,IRAK1; 1 µM,66% and 0%
same,%Inh,IRAK3,0%
same,%Inh,IRAK4,0%
same,%Inh,ITK; 1 µM,5% and 14%
same,%Inh,[1]; 1 µM,0% and 8%
same,%Inh,[2]; 1 µM,15% and 0%
same,%Inh,[3]; 1 µM,44% and 0%
same,%Inh,[4],0%
same,%Inh,JNK1; 1 µM,97% and 96.3%
same,%Inh,JNK2,100%
same,%Inh,JNK3,99.8%
O=C(NCCNc1ccnc(Nc2ccc(F)cc2)n1)c1cc2ccccc2s1 [GSK1379874],%Inh,HPK1,33%
same,%Inh,HUNK,12%
same,%Inh,ICK,0%
same,%Inh,IGF1R,0%
same,%Inh,IKK-alpha,0%
same,%Inh,IKK-beta,0%
same,%Inh,IKK-epsilon,22%
same,%Inh,INSRR,0%
same,%Inh,INSR,0%
same,%Inh,IRAK1,16%
same,%Inh,IRAK3,0%
same,%Inh,IRAK4,10%
same,%Inh,ITK,6%
same,%Inh,[1],12%
same,%Inh,[2],0%
same,%Inh,[3],0%
same,%Inh,[4],0%
same,%Inh,JNK1,13%
same,%Inh,JNK2,0%
same,%Inh,JNK3,0%
CCc1ccnc(/C=C/c2n[nH]c3cc(Sc4ccccc4C(=O)NC)ccc23)c1,%Inh,HPK1,30%
same,%Inh,HUNK,0%
same,%Inh,ICK,0%
same,%Inh,IGF1R,0%
same,%Inh,IKK-alpha,8%
same,%Inh,IKK-beta,4%
same,%Inh,IKK-epsilon,14%
same,%Inh,INSRR,0%
same,%Inh,INSR,0%
same,%Inh,IRAK1,8%
same,%Inh,IRAK3,32%
same,%Inh,IRAK4,5%
same,%Inh,ITK,1%
same,%Inh,[1],0%
same,%Inh,[2],0%
same,%Inh,[3],0%
same,%Inh,[4],0%
same,%Inh,JNK1,0%
same,%Inh,JNK2,3%
same,%Inh,JNK3,0%
Cc1nnc(-c2ccc(C)c(-c3ccc(C(=O)Nc4ccc(NS(C)(=O)=O)cc4)cc3)c2)o1 [GW702865],%Inh,HPK1,0%
same,%Inh,HUNK,15%
same,%Inh,ICK,0%
same,%Inh,IGF1R,17%
same,%Inh,IKK-alpha,0%
same,%Inh,IKK-beta,0%
same,%Inh,IKK-epsilon,31%
same,%Inh,INSRR,0%
same,%Inh,INSR,0%
same,%Inh,IRAK1,17%
same,%Inh,IRAK3,0%
same,%Inh,IRAK4,0%
same,%Inh,ITK,0%
same,%Inh,[1],9%
same,%Inh,[2],0%
same,%Inh,[3],0%
same,%Inh,[4],0%
same,%Inh,JNK1,0%
same,%Inh,JNK2,0%
same,%Inh,JNK3,0%
O=c1cc(N2CCOCC2)nc2n(Cc3cccc(Cl)c3Cl)c(C3CC3)nn12 [GSK2358994],%Inh,HPK1,14%
same,%Inh,HUNK,0%
same,%Inh,ICK,4%
same,%Inh,IGF1R,0%
same,%Inh,IKK-alpha,0%
same,%Inh,IKK-beta,0%
same,%Inh,IKK-epsilon,0%
same,%Inh,INSRR,0%
same,%Inh,INSR,0%
same,%Inh,IRAK1,0%
same,%Inh,IRAK3,0%
same,%Inh,IRAK4,0%
same,%Inh,ITK,4%
same,%Inh,[1],9%
same,%Inh,[2],3%
same,%Inh,[3],6%
same,%Inh,[4],0%
same,%Inh,JNK1,19%
same,%Inh,JNK2,0%
same,%Inh,JNK3,0%
